Columns and labels:
Assay in all cases: DAPPL (digital affinity profiling via proximity ligation, sequencing); 10 mM Tris-HCl pH 7.5, 50 mM NaCl, 1 mM DTT, 4% glycerol, room temperature, 30 min; GST-TFs on glutathione beads, 16-mer random dsDNA library, 0.1% formaldehyde crosslink after washing; high values mean tight binding
Conditions in all cases: protein: recombinant; tags: N-terminal GST; dsDNA, one strand shown
FLI1 = target: T1, FLI1 (Homo sapiens, UniProt Q01543 1-452)
T1 sequence: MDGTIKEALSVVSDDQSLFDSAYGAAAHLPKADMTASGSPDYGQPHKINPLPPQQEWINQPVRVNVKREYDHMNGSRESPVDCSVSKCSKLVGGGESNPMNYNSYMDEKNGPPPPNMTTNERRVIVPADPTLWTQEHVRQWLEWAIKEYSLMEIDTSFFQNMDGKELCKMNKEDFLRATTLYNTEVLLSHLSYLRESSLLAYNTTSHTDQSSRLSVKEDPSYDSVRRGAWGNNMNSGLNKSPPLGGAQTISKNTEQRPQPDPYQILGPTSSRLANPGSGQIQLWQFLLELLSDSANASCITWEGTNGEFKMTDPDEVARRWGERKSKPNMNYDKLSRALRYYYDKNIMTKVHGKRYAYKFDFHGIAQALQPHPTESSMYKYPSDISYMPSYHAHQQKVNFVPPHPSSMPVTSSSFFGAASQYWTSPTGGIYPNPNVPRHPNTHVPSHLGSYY
Method in brief: (§1)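 Binding signal is defined as a hexamer's read frequency for one factor over its frequency for the tag-only sample. To obtain reads, GST-fused human transcription factors were expressed in yeast, captured on glutathione beads, barcoded with DNA and pooled with that sample. Pools met 200 nmole of a 16-mer random double-stranded DNA library in Tris/NaCl/DTT/glycerol buffer for 30 min at room temperature before washing, 0.1% formaldehyde crosslinking, proximity ligation (BsaI/T4 ligase, 1 h, 37 °C), PCR and Illumina NextSeq500 sequencing.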

ELK1 = target: T2, ELK1 (Homo sapiens, UniProt P19419 1-428)
T2 sequence: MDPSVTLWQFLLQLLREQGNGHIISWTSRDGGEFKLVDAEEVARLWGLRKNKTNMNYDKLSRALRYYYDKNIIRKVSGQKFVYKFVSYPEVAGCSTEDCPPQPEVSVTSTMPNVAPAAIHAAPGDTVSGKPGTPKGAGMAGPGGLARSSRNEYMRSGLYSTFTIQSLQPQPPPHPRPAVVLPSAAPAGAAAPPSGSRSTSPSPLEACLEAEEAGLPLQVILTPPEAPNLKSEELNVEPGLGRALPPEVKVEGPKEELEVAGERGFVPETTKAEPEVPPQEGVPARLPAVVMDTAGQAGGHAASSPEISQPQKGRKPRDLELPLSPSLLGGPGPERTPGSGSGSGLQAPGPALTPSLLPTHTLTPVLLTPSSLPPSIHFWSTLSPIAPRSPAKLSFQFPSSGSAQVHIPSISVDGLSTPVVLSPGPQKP
Method in brief: as §1

GABPA = target: T3, GABPA (Homo sapiens, UniProt Q06546 1-454)
T3 sequence: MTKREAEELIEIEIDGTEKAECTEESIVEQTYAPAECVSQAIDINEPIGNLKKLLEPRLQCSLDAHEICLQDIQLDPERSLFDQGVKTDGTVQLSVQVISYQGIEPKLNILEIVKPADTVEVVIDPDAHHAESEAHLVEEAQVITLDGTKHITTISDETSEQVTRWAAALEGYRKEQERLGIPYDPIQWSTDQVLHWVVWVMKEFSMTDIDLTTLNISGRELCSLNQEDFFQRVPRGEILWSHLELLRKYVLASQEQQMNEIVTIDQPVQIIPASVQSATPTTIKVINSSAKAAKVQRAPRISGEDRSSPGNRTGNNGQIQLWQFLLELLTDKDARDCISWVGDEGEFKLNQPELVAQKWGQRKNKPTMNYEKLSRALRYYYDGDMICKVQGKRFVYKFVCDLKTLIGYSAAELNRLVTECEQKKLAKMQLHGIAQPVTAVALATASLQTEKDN
Method in brief: as §1

ERG = target: T4, ERG (Homo sapiens, UniProt P11308 1-479)
T4 sequence: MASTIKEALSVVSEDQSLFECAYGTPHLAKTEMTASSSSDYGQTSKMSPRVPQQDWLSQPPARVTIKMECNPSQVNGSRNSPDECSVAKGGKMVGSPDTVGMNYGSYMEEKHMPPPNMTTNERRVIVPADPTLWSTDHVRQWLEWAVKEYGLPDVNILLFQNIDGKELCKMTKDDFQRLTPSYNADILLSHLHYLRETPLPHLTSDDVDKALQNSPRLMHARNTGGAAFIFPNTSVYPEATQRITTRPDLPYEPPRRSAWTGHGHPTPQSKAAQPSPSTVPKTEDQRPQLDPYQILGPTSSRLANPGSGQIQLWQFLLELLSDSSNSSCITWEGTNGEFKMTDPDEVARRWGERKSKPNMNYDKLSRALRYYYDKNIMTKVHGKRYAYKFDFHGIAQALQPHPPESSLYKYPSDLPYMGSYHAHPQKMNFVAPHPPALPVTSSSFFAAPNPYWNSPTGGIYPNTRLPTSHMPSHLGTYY
Method in brief: as §1

ELF1 = ELF1 (Homo sapiens, UniProt P32519 1-619)
Method in brief: as §1

EHF = target: T5, EHF (Homo sapiens, UniProt Q9NZC4 1-300)
T5 sequence: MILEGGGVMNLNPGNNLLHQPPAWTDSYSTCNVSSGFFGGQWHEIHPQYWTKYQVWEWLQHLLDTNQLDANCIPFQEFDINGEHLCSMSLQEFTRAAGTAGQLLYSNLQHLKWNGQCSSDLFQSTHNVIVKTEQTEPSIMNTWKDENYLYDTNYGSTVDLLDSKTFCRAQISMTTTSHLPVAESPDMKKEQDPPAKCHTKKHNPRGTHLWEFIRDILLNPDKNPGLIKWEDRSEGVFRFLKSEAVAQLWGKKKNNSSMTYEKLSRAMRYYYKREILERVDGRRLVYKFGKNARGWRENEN
Method in brief: as §1

SPI1 = SPI1 (Homo sapiens, UniProt P17947 1-270)
Method in brief: as §1

SPIB = SPIB (Homo sapiens, UniProt Q01892 1-262)
Method in brief: as §1

ELK3 = target: T6, ELK3 (Homo sapiens, UniProt P41970 1-407)
T6 sequence: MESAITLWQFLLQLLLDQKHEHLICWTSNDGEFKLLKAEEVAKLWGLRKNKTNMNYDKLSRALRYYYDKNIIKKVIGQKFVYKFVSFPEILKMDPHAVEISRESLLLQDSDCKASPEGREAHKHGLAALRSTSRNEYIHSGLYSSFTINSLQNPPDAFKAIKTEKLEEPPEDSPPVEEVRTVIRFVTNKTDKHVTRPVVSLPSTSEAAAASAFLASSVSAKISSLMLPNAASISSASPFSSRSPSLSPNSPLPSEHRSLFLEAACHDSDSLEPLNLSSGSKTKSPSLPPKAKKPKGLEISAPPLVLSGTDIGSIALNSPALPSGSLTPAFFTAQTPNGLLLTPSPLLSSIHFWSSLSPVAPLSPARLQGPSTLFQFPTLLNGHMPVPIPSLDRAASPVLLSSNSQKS
Method in brief: as §1

FEV = target: T7, FEV (Homo sapiens, UniProt Q99581 1-238)
T7 sequence: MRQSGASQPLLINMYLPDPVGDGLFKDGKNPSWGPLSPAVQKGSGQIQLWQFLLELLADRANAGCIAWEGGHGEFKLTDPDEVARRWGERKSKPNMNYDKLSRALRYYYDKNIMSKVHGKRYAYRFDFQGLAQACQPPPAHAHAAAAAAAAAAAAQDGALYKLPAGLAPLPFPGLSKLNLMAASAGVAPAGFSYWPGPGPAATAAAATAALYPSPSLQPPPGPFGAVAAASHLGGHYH
Method in brief: as §1

ETV5 = ETV5 (Homo sapiens, UniProt P41161 1-510)
Method in brief: as §1

SPIC = target: T8, SPIC (Homo sapiens, UniProt Q8N5J4 1-248)
T8 sequence: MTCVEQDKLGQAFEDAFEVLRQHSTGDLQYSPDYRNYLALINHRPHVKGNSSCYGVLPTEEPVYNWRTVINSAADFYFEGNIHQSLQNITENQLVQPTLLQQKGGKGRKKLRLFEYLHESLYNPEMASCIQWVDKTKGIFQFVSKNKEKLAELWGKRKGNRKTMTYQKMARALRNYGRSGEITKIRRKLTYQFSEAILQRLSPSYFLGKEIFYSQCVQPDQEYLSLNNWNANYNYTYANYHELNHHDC
Method in brief: as §1

ELF4 = ELF4 (Homo sapiens, UniProt Q99607 1-663)
Method in brief: as §1

ELK4 = target: T9, ELK4 (Homo sapiens, UniProt P28324-2 1-405)
T9 sequence: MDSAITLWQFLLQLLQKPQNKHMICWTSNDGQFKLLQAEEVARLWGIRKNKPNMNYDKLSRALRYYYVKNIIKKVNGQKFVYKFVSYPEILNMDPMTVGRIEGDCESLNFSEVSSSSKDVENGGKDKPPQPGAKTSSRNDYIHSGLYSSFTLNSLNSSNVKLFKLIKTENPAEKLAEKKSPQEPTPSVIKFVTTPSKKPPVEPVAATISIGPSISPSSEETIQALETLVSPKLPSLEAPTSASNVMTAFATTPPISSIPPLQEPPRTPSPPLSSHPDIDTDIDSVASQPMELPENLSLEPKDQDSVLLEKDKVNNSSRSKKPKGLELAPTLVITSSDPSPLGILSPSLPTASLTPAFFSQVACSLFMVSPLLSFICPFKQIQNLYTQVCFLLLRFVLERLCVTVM
Method in brief: as §1

ETV2 = target: T10, ETV2 (Homo sapiens, UniProt O00321 1-342)
T10 sequence: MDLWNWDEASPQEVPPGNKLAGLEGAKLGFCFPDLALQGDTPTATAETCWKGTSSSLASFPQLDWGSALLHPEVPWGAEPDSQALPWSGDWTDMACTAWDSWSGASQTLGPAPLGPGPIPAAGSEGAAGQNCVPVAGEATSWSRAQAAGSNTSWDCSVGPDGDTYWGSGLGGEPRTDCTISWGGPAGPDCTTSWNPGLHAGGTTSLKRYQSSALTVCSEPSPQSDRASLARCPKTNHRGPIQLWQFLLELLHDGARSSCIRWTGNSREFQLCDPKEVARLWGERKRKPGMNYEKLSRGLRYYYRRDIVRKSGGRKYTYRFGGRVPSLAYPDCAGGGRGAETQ
Method in brief: as §1

ELF3 = target: T11, ELF3 (Homo sapiens, UniProt P78545 1-371)
T11 sequence: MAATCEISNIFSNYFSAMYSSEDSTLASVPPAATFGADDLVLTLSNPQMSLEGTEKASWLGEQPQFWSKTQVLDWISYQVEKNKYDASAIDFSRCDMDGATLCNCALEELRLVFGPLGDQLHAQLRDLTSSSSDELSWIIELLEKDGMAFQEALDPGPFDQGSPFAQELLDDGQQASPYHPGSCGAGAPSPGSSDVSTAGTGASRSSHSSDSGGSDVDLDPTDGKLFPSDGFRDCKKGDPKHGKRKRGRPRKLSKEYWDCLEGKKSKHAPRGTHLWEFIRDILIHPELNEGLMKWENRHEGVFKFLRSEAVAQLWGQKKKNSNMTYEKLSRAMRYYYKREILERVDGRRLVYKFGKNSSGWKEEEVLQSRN
Method in brief: as §1

ETV1 = ETV1 (Homo sapiens, UniProt P50549 1-477)
Method in brief: as §1

Sequence of ETV1 (P50549 whole entry): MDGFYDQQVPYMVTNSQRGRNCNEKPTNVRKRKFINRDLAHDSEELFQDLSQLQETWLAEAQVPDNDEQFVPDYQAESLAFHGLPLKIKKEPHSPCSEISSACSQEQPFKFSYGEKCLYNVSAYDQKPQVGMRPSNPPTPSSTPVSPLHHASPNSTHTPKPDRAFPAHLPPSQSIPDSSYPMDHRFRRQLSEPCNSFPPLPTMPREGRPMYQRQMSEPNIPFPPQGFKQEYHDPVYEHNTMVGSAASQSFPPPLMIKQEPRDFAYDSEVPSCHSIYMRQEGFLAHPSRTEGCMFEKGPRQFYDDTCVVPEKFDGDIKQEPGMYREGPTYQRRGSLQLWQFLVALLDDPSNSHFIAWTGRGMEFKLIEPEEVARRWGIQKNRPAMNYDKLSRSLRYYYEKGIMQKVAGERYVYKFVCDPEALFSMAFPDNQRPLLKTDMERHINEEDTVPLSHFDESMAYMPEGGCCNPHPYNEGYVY
Sequence of ELF1 (P32519 whole entry): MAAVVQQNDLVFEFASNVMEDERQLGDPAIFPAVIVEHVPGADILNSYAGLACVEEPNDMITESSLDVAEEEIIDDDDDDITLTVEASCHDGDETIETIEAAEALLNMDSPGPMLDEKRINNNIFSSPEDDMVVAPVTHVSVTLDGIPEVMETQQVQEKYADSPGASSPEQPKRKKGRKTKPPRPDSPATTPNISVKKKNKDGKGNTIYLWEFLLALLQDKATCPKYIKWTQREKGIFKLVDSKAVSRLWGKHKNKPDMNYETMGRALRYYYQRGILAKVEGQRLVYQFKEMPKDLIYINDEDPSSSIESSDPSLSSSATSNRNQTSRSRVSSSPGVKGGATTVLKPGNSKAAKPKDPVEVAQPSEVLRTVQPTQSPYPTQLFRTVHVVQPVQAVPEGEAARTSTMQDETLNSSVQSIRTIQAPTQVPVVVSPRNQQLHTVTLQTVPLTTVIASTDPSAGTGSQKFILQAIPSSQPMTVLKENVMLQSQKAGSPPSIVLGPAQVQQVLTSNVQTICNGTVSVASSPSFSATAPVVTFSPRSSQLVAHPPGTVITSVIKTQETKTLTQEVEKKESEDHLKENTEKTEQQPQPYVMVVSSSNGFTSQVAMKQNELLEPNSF
Sequence of SPIB (Q01892 whole entry): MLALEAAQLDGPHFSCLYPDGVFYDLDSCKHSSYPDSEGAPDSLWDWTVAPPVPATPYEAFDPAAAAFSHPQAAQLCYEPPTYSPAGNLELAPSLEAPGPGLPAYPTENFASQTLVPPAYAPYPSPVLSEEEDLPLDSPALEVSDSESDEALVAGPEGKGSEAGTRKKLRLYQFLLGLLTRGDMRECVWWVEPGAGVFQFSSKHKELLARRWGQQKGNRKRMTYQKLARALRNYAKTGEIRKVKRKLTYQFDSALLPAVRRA
Sequence of ELF4 (Q99607 whole entry): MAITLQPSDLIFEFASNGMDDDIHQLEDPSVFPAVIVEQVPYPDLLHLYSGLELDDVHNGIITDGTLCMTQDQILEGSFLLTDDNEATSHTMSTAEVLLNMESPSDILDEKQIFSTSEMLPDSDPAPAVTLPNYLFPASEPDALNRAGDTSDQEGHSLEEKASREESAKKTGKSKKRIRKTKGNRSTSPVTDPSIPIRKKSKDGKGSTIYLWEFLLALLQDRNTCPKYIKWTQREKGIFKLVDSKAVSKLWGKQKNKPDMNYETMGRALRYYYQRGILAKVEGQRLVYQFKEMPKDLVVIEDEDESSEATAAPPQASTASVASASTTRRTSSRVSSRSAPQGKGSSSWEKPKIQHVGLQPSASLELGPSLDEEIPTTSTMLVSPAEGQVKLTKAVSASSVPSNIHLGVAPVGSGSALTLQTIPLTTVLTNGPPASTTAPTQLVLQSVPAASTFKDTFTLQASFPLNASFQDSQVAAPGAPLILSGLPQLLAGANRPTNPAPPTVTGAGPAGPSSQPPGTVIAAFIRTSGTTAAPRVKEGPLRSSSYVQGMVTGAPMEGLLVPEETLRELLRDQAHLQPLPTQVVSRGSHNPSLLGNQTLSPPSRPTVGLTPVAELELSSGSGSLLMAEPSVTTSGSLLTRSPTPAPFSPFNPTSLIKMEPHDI
Sequence of ETV5 (P41161 whole entry): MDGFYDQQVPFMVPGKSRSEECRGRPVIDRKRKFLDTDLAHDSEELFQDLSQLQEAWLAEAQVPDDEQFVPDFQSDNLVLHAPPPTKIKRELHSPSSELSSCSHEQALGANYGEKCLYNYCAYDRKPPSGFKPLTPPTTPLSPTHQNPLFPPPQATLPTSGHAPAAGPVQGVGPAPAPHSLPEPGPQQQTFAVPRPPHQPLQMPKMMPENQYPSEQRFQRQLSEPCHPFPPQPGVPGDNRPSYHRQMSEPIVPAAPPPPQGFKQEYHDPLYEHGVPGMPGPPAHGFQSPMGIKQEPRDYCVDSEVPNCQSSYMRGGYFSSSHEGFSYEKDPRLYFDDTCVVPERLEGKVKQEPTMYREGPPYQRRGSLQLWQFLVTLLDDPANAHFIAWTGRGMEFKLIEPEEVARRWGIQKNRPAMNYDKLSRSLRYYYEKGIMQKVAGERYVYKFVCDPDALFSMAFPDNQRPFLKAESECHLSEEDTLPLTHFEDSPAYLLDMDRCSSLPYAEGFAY

Sequence | binding signal (FLI1) | binding signal (ELK1) | binding signal (GABPA) | binding signal (ERG) | binding signal (ELF1) | binding signal (EHF) | binding signal (SPI1) | binding signal (SPIB) | binding signal (ELK3) | binding signal (FEV) | binding signal (ETV5) | binding signal (SPIC) | binding signal (ELF4) | binding signal (ELK4) | binding signal (ETV2) | binding signal (ELF3) | binding signal (ETV1)
CATAAC | 1.09 fold enrichment (6-mer frequency, TF over GST control) | 1.2 fold enrichment (6-mer frequency, TF over GST control) | 1.15 fold enrichment (6-mer frequency, TF over GST control) | 1.1 fold enrichment (6-mer frequency, TF over GST control) | 1.22 fold enrichment (6-mer frequency, TF over GST control) | 1.09 fold enrichment (6-mer frequency, TF over GST control) | 1.16 fold enrichment (6-mer frequency, TF over GST control) | 1.13 fold enrichment (6-mer frequency, TF over GST control) | 1.18 fold enrichment (6-mer frequency, TF over GST control) | 1.08 fold enrichment (6-mer frequency, TF over GST control) | 1.16 fold enrichment (6-mer frequency, TF over GST control) | 1.2 fold enrichment (6-mer frequency, TF over GST control) | 1.1 fold enrichment (6-mer frequency, TF over GST control) | 1.25 fold enrichment (6-mer frequency, TF over GST control) | 1.11 fold enrichment (6-mer frequency, TF over GST control) | 1.13 fold enrichment (6-mer frequency, TF over GST control) | 1.1 fold enrichment (6-mer frequency, TF over GST control)
CGACCG | 1.2 fold enrichment (6-mer frequency, TF over GST control) | 1.19 fold enrichment (6-mer frequency, TF over GST control) | 1.21 fold enrichment (6-mer frequency, TF over GST control) | 1.36 fold enrichment (6-mer frequency, TF over GST control) | 1.17 fold enrichment (6-mer frequency, TF over GST control) | 1.11 fold enrichment (6-mer frequency, TF over GST control) | 1.06 fold enrichment (6-mer frequency, TF over GST control) | 1.07 fold enrichment (6-mer frequency, TF over GST control) | 1.21 fold enrichment (6-mer frequency, TF over GST control) | 1.6 fold enrichment (6-mer frequency, TF over GST control) | 1.19 fold enrichment (6-mer frequency, TF over GST control) | 1.09 fold enrichment (6-mer frequency, TF over GST control) | 1.28 fold enrichment (6-mer frequency, TF over GST control) | 1.17 fold enrichment (6-mer frequency, TF over GST control) | 1.35 fold enrichment (6-mer frequency, TF over GST control) | 1.27 fold enrichment (6-mer frequency, TF over GST control) | 1.26 fold enrichment (6-mer frequency, TF over GST control)
CAACCT | 1.2 fold enrichment (6-mer frequency, TF over GST control) | 1.16 fold enrichment (6-mer frequency, TF over GST control) | 1.23 fold enrichment (6-mer frequency, TF over GST control) | 1.13 fold enrichment (6-mer frequency, TF over GST control) | 1.2 fold enrichment (6-mer frequency, TF over GST control) | 1.21 fold enrichment (6-mer frequency, TF over GST control) | 1.14 fold enrichment (6-mer frequency, TF over GST control) | 1.17 fold enrichment (6-mer frequency, TF over GST control) | 1.08 fold enrichment (6-mer frequency, TF over GST control) | 1.21 fold enrichment (6-mer frequency, TF over GST control) | 1.18 fold enrichment (6-mer frequency, TF over GST control) | 1.13 fold enrichment (6-mer frequency, TF over GST control) | 1.11 fold enrichment (6-mer frequency, TF over GST control) | 1.15 fold enrichment (6-mer frequency, TF over GST control) | 1.28 fold enrichment (6-mer frequency, TF over GST control) | 1.12 fold enrichment (6-mer frequency, TF over GST control) | 1.2 fold enrichment (6-mer frequency, TF over GST control)

From publication PMC7862700, “An all-to-all approach to the identification of sequence-specific readers for epigenetic DNA modifications on cytosine”
